The sample as a whole holds a higher share of hits than the screen did.
Vaccinia inh – blocks a specific stage of Vaccinia orthopoxvirus infection, primary screen, cell-based, single point | AID 1053133, 2014 | hit rate 0.01% among 89,000 | Vaccinia-infected cells, mCherry/Venus stage reporter fluorescence; hits give low values | activity change (mCherry), % (concentration not given with the values); in the data active = activity change below about -37%, passing the limit was not always enough; tested in A549 cells
A number is an active result; i = inactive.

SMILES	Vaccinia inh
Cc1cccc(NC(=O)Nc2ccc3c(c2)C(=O)N(C)[C@@H]2CC[C@H](CC(=O)O)O[C@H]2CO3)c1	i
C[C@H](CO)N1C[C@H](C)[C@H](CN(C)Cc2ccccn2)Oc2cc(-c3ccc(C#N)cc3)ccc2S1(=O)=O	i
COc1ccc(NC(=O)Nc2ccc3c(c2)C(=O)N([C@H](C)CO)C[C@@H](C)[C@H](CN(C)S(C)(=O)=O)OCCCC[C@H](C)O3)cc1	i
C[C@H](CO)N1C[C@H](C)[C@@H](CN(C)Cc2ccc3c(c2)OCO3)Oc2c(NS(=O)(=O)c3ccc(Cl)cc3)cccc2C1=O	i
CN1C(=O)c2cc(NC(=O)c3ccccc3)ccc2OC[C@@H]2O[C@@H](CC(=O)O)CC[C@H]21	i
OC[C@@H]1Nc2ccc(-c3ccccc3)cc2[C@H]2[C@@H]1CCN2Cc1ccc(F)cc1	i
COc1ccc(S(=O)(=O)Nc2cccc3c2O[C@@H](CN(C)C(=O)NC(C)C)[C@@H](C)CN([C@@H](C)CO)C3=O)cc1	i
CCCN(C)C[C@H]1OCCCC[C@H](C)Oc2ccc(NS(=O)(=O)c3c(C)noc3C)cc2C(=O)N([C@@H](C)CO)C[C@H]1C	i
COc1ccc(CN(C)C[C@@H]2Oc3ccc(NC(=O)Nc4ccc(F)cc4)cc3CC(=O)N([C@H](C)CO)C[C@@H]2C)cc1	i
CN(C)C(=O)c1cccc(-c2ccc([C@@H]3[C@@H](CO)N(C(=O)C4CCCCC4)[C@H]3C#N)cc2)c1	i
O=C(Nc1ccc(C(F)(F)F)cc1)Nc1ccc2c(c1)[C@H]1C[C@@H](CC(=O)N3CCc4ccccc4C3)O[C@H](CO)[C@H]1O2	i
COc1ccccc1-c1ccc2c(c1)[C@@H]1[C@@H](CCN1C(=O)C1CCCCC1)[C@@H](CO)N2	-86
O=C(Nc1ccc2c(c1)OCO2)N[C@@H]1CC[C@@H](CCNC(=O)C2CC2)O[C@H]1CO	i
COc1ccccc1-c1ccc2c(c1)[C@@H]1[C@@H](CCN1C(=O)C1CC1)[C@@H](CO)N2	i
C[C@@H]1CN([C@@H](C)CO)C(=O)c2cc(NC(=O)CCC(F)(F)F)ccc2O[C@H]1CN(C)Cc1ccccc1	i
C[C@H](CO)N1C[C@H](C)[C@H](CN(C)C(=O)Nc2cccc3ccccc23)Oc2ccc(NC(=O)Nc3ccccc3)cc2CC1=O	i
COc1ccccc1-c1ccc2c(c1)[C@@H]1[C@@H](CCN1C(=O)C1CCOCC1)[C@H](CO)N2	i
CC(C)NC(=O)N(C)C[C@H]1Oc2c(NC(=O)NC3CCCCC3)cccc2C(=O)N([C@H](C)CO)C[C@H]1C	i
O=C(Nc1ccc2c(c1)[C@@H]1C[C@@H](CC(=O)N3CCc4ccccc4C3)O[C@@H](CO)[C@@H]1O2)Nc1ccccc1F	-93
OC[C@@H]1Nc2ccc(-c3cccc(F)c3)cc2[C@@H]2[C@H]1CCN2Cc1ccc(F)cc1	i
COc1ccccc1CN1C[C@@H](C)[C@H](OC)CN(C)C(=O)c2ccc(NC(C)=O)cc2OC[C@H]1C	i
O=C(C[C@@H]1C[C@H]2c3cc(NC(=O)NC4CCCC4)ccc3O[C@H]2[C@@H](CO)O1)NCc1ccncc1	i
OC[C@H]1Nc2ccc(-c3ccccc3)cc2[C@H]2[C@@H]1CCN2Cc1ccc(F)cc1	-50
COc1ccc(NC(=O)Nc2ccc3c(c2)CC(=O)N([C@H](C)CO)C[C@H](C)[C@@H](CN(C)S(=O)(=O)c2ccccc2)O3)cc1	i
O=C(C[C@H]1CC[C@@H]2[C@H](COC[C@@H](O)CN2CC2CCCC2)O1)NCc1ccc(Cl)cc1	i
Cc1noc(C)c1S(=O)(=O)Nc1ccc2c(c1)C(=O)N([C@H](C)CO)C[C@H](C)[C@H](CN(C)Cc1ccncc1)O2	i
COc1ccc(S(=O)(=O)N[C@@H]2C=C[C@H](CC(=O)NCc3ccccc3F)O[C@@H]2CO)cc1	i
COc1ccc(CN(C)C[C@@H]2Oc3ccc(NC(=O)Nc4ccccc4)cc3CC(=O)N([C@H](C)CO)C[C@@H]2C)cc1	i

Screens: PubChem, Broad Institute
